This note sets out measurements from PubChem BioAssay (NCI).

Test systems include NCI-H23 lung; NCI-H226 lung; NCI-H322M lung; HOP-62 NSCLC; NCI-H460 lung; HOP-92 NSCLC; NCI-H522 lung; A549/ATCC NSCLC; 786-0 renal; COLO 205 colon; DU-145 prostate; K-562 leukemia; MALME-3M melanoma; MDA-MB-231 breast; RXF 393 renal; SF-268 CNS; SF-295 CNS; SF-539 CNS; UACC-257 melanoma; M14 melanoma.
Common to all, as to experiment: NCI-60 one-dose screen, 48 h (100 = growth as untreated, 0 = no growth, -100 = all killed)
Conditions in all cases: 10 µM unless noted

The structures appear in SMILES notation. Values joined by “and” are separate entries in the source; they are usually repeats but may differ in a detail not shown here. Identical values can stand only once. The panel holds about 83,000 compounds, 20% with a hit somewhere; the sample as a whole holds those more often.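 Plates (96-well) were seeded with cells, treated with compound at one concentration, and incubated for 48 hours before percent growth was determined.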 Active and inactive are the calls of the source. Rule for the calls: active = growth percent below 10; inactive = the rest.

In the case of `CC(=O)NC(Cc1ccccc1)C(=O)Oc1ccc2ccccc2c1` (stereo not given), the growth in the assay with NCI-H23 lung was 95.9% (inactive) and 86.5% (inactive); in the assay on NCI-H226 lung, 101% (inactive) and 106% (inactive); in the assay on NCI-H322M lung, 124% (inactive) and 108% (inactive); in the assay with HOP-62 NSCLC, 96.9% (inactive) and 94.7% (inactive); in the assay on NCI-H460 lung, 106% (inactive) and 107% (inactive); in the assay with HOP-92 NSCLC, 78% (inactive) and 84.9% (inactive). Besides, the growth with NCI-H522 lung was 98.2% (inactive); in the assay on A549/ATCC NSCLC, 94.7% (inactive) and 102% (inactive); in the assay with 786-0 renal it was 110% (inactive); in the assay on COLO 205 colon, 93.3% (inactive) and 105% (inactive); with DU-145 prostate it was 107% (inactive) and 109% (inactive); in the assay on K-562 leukemia it was 106% (inactive) and 113% (inactive). The growth with MALME-3M melanoma is 109% (inactive); with MDA-MB-231 breast it was 104% (inactive) and 103% (inactive); with RXF 393 renal it was 113% (inactive) and 115% (inactive); in the assay with SF-268 CNS it was 100% (inactive); with SF-295 CNS, 113% (inactive); in the assay with SF-539 CNS it was 91.6% (inactive) and 90% (inactive). Further, the growth with UACC-257 melanoma was 104% (inactive) and 116% (inactive); with M14 melanoma, 109% (inactive) and 118% (inactive).

Regarding `CCCCCN(CCCCC)CC(O)c1cc2c(c3ccccc13)CCCC2` (stereo not given), the growth with NCI-H23 lung was 31.5% (inactive) and 40.8% (inactive); in the assay on NCI-H226 lung it was 69.8% (inactive) and 53.2% (inactive); in the assay with NCI-H322M lung, 71.3% (inactive) and 38.5% (inactive); in the assay with HOP-62 NSCLC, 36.2% (inactive) and 75.6% (inactive); with NCI-H460 lung it was 38.7% (inactive) and 25.8% (inactive); with HOP-92 NSCLC, -14.4% (active). For the same compound, the growth in the assay with NCI-H522 lung was 53% (inactive) and 50.1% (inactive); in the assay on A549/ATCC NSCLC it was 71.1% (inactive) and 59.9% (inactive); in the assay with 786-0 renal, 39.1% (inactive) and 27.2% (inactive); in the assay on COLO 205 colon, 40.7% (inactive); in the assay with DU-145 prostate it was 75.5% (inactive) and 80.2% (inactive); in the assay with K-562 leukemia, 23.5% (inactive) and 24.7% (inactive). Also, the growth in the assay with MALME-3M melanoma was 65.4% (inactive) and 74.3% (inactive); in the assay with MDA-MB-231 breast, 8.63% (active) and 59.1% (inactive); in the assay on RXF 393 renal, 26% (inactive) and 87.5% (inactive); with SF-268 CNS, 86.7% (inactive) and 80% (inactive); in the assay with SF-295 CNS, 55.5% (inactive); with SF-539 CNS, 68.8% (inactive) and 52% (inactive). Moreover, the growth is 71.9% (inactive) and 71.5% (inactive) in the assay on UACC-257 melanoma; 76.8% (inactive) and 72.4% (inactive) in the assay with M14 melanoma.

For the compound `COc1ccc(CCN(C)CCCC(C#N)(c2ccc(OC)c(OC)c2)C(C)C)cc1OC` (stereo not given), the growth with NCI-H23 lung was 86.9% (inactive) and 106% (inactive) and 86.1% (inactive); in the assay with NCI-H226 lung it was 113% (inactive) and 102% (inactive) and 101% (inactive); in the assay on NCI-H322M lung, 96.4% (inactive) and 91.3% (inactive); in the assay with HOP-62 NSCLC, 90.8% (inactive) and 86.4% (inactive); with NCI-H460 lung, 95.5% (inactive) and 111% (inactive) and 102% (inactive); in the assay with HOP-92 NSCLC, 81.2% (inactive). In addition, the growth in the assay with NCI-H522 lung is 98.8% (inactive) and 91.6% (inactive); with A549/ATCC NSCLC, 87.5% (inactive) and 104% (inactive) and 101% (inactive); in the assay on 786-0 renal, 93.7% (inactive) and 88.8% (inactive) and 107% (inactive); in the assay on COLO 205 colon, 100% (inactive) and 109% (inactive) and 101% (inactive); in the assay on DU-145 prostate, 103% (inactive) and 96.6% (inactive); in the assay with K-562 leukemia, 72.5% (inactive) and 95.2% (inactive). The growth is 93.8% (inactive) and 102% (inactive) and 89.6% (inactive) in the assay on MALME-3M melanoma; 85.2% (inactive) and 95.4% (inactive) and 99.3% (inactive) in the assay on MDA-MB-231 breast; 103% (inactive) and 96.2% (inactive) and 96.3% (inactive) in the assay on RXF 393 renal; 97.4% (inactive) and 103% (inactive) and 96.2% (inactive) in the assay with SF-268 CNS; 74.7% (inactive) and 67.2% (inactive) and 100% (inactive) in the assay on SF-295 CNS; 107% (inactive) and 87.8% (inactive) and 110% (inactive) with SF-539 CNS. The growth was 91.8% (inactive) and 96.1% (inactive) and 89.5% (inactive) with UACC-257 melanoma; 102% (inactive) and 86.1% (inactive) and 94.2% (inactive) in the assay with M14 melanoma.

In the case of `O=C(Nc1cccc(-n2ccc3c(NC(=O)c4ccccc4)nccc32)c1)c1ccc(Cl)c(C(F)(F)F)c1`, the growth is -9.83% (active) and 72.4% (inactive) with NCI-H23 lung; 34.5% (inactive) and 75.3% (inactive) in the assay on NCI-H226 lung; 22.6% (inactive) and 79.3% (inactive) in the assay on NCI-H322M lung; -50.5% (active) and 67.7% (inactive) with HOP-62 NSCLC; -51.4% (active) and 12.8% (inactive) in the assay with NCI-H460 lung; -13.5% (active) with HOP-92 NSCLC. The growth is 82.8% (inactive) with NCI-H522 lung; 36.8% (inactive) in the assay with A549/ATCC NSCLC; -74.9% (active) and 48% (inactive) with 786-0 renal; -49.7% (active) and 55.7% (inactive) in the assay with COLO 205 colon; -36% (active) and 61.6% (inactive) in the assay on DU-145 prostate; 2.58% (active) and 27.6% (inactive) in the assay on K-562 leukemia. For the same compound, the growth in the assay on MALME-3M melanoma was -35.4% (active); with MDA-MB-231 breast, -11.2% (active) and 81.4% (inactive); in the assay with RXF 393 renal, -89.4% (active) and 94.8% (inactive); in the assay with SF-268 CNS, -44.1% (active); in the assay with SF-295 CNS, -53.7% (active) and 38.4% (inactive); in the assay on SF-539 CNS, -66% (active) and 52.8% (inactive). The growth is 65.2% (inactive) in the assay with UACC-257 melanoma; -29.6% (active) and 64% (inactive) in the assay on M14 melanoma.
